Assay results taken from PubChem BioAssay (NCATS).
“And” between values parts separate entries of the source, which are not always exact repeats. Identical values can stand only once. Records with an inconclusive call do not appear. The source made the active and inactive calls. Unless noted, calls come from the whole dose curve; as a rule, active = well fitted curve in the direction sought with a large enough effect; inconclusive = small, poorly fitted or top-dose-only effect, or another doubt; inactive = no such curve, though single readings can be large; an effect the other way counts as inactive or inconclusive.

How the values were obtained:
[1] = Cell Viability - SK-N-SH (AID 435; calls by dose curve; note: potency is the fitted concentration of half-maximal effect); details: SK-N-SH neuroblastoma cell viability qHTS
How it was run: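 qHTS cytotoxicity: CellTiter-Glo ATP luminescence after 40 h compound exposure of human neuroblastoma SK-N-SH cells at 37 °C. AC50 derived by Hill-equation fitting, with DMSO as basal and 100 uM tamoxifen as full inhibition.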

[2] = Cell Viability - HUV-EC-C (AID 542); details: HUV-EC-C endothelial cell viability, qHTS; series mostly up to 92.2 µM;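 note: cells exposed to compound for 40 hours; % is set by controls: 0 for no effect and ±100 for the full control effect; nearly all actives have a fitted effect of over 35% in size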
How it was run: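 Concentration-dependent ATP loss in HUV-EC-C cells is the measure. Exposure lasts 40 hr at 37 °C; luminescence follows CellTiter-Glo addition, and Hill fits give AC50.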

[3] = Cellular Toxicity (caspase-3) Mesangial (AID 660); details: mesangial cells, normalized: DMSO 0%, 100 µM tamoxifen 100%; series mostly up to 91.7 µM;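 note: combined caspase 3 and 7 activity read by Caspase-Glo luminescence; cells exposed to compound for 16 h before the caspase read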
How it was run: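 AC50 values come from Hill-equation fits of caspase 3/7 activation, measured as Caspase-Glo luminescence in human glomerular mesangial cells exposed to compound for 16 h at 37 °C; 100% set by 100 uM tamoxifen.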

[4] = Cellular Toxicity (caspase-3) H-4-II-E (AID 663); details: H-4-II-E rat hepatoma; Potency: caspase-3 activation; series mostly up to 92.2 µM;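 note: cells exposed to compound for 16 hr before readout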
How it was run: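 H-4-II-E rat hepatoma, 1500 cells/well, 5 hr settle at 37 °C; compound 16 hr, 37 °C, complete medium; Caspase-Glo 3/7, 20 min RT; luminescence. DMSO = 0%, 100 uM tamoxifen = 100%; Hill-equation AC50.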

[5] = Cellular Toxicity (caspase-3) N2a (AID 665); details: N2a cells, luminescence, normalized: DMSO 0%, 10 µM staurosporine 100%; series mostly up to 92.2 µM;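 note: compound exposure lasted 16 h at 37 °C before readout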
How it was run: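 Concentration-response qHTS: compound-induced caspase-3/7 luminescence in N2a cells (16 h, 37 °C), relative to DMSO and 10 uM staurosporine controls; AC50 obtained using the standard Hill equation.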

[6] = Cellular Toxicity (caspase-3) NIH 3T3 (AID 666); details: NIH 3T3 caspase-3 activation, apoptosis/toxicity; series mostly up to 92.2 µM;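 note: caspase signal read after 16 h compound exposure; 0% = DMSO basal and 100% = 100 µM tamoxifen stimulation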
How it was run: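 Activity: caspase-3/7 induction, NIH 3T3 cells, 16 hr treatment at 37°C, luminescent Caspase-Glo detection; AC50 via Hill equation.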

[7] = MultiTox-Fluor Cytotoxicity Assay - LYMP1-001 - Live Cells (AID 947); details: LYMP1-001 lymphoblastoid cells, live-cell protease fluorescence viability; series mostly up to 92.2 µM;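 note: 0% = DMSO only and full inhibition = tetraoctylammonium bromide control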
[8] = Cell Viability - LYMP2-009 (AID 968); details: LYMP2-009 lymphoblastoid cell viability; series mostly up to 92.2 µM;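 note: 0% = DMSO alone and the full-kill end = tetraoctylammonium bromide at 92 µM; nearly all actives have a fitted effect of over 55% in size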
[9] = Cell Viability - LYMP2-011 (AID 969); details: LYMP2-011 lymphoblastoid cells viability; series mostly up to 92.2 µM;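 note: 0% = DMSO only and full inhibition = 92 µM tetraoctylammonium bromide; nearly all actives have a fitted effect of over 60% in size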
How it was run: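 Cells seeded at 2500 per well rest 5 hr before compound addition, then incubate 24 hr at 37 C. CellTiter-Glo reagent is added for 30 min at room temperature before luminescence detection.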

[10] = Cell Viability - LYMP2-013 (AID 970); details: LYMP2-013 lymphoblastoid cells viability; series mostly up to 92.2 µM;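 note: 0% = DMSO only and full inhibition = tetraoctylammonium bromide control; nearly all actives have a fitted effect of over 55% in size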
How it was run: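 In complete culture medium, human lymphoblastoid cells were dosed for 24 hr at 37 C, with tetraoctylammonium bromide (6.4pM to 92 uM) as positive control. Viability reflects luciferase-based ATP signal; AC50 derived from concentration-response curves.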

[11] = Cell Viability - LYMP2-015 (AID 971); details: LYMP2-015 lymphoblastoid cell viability; series mostly up to 92.2 µM;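 note: 0% = DMSO only and full effect = 92 µM tetraoctylammonium bromide; nearly all actives have a fitted effect of over 55% in size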
How it was run: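 AC50 values reflect Hill-model fits of ATP-based luminescence (CellTiter-Glo) from a human lymphoblastoid line, 2500 cells/well, treated 24 hr at 37 C.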

[12] = Cell Viability - LYMP2-021 (AID 974); details: LYMP2-021 lymphoblastoid cells viability; series mostly up to 92.2 µM;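 note: compound exposure lasts 24 hours at 37 °C; % is set by controls: 0 for no effect and ±100 for the full control effect; nearly all actives have a fitted effect of over 55% in size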
How it was run: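 In qHTS format, compounds are tested against 2500 lymphoblastoid cells per well for 24 h; viable cell number is inferred from ATP-driven luciferase light, and Hill-equation fitting yields AC50 values.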

[13] = Cell Viability - LYMP2-002 (AID 977); details: LYMP2-002 lymphoblastoid cell viability, qHTS; series mostly up to 92.2 µM;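 note: compound exposure lasted 24 h at 37 °C; plate controls were DMSO only for no effect and 92 µM tetraoctylammonium bromide for full effect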
How it was run: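 Human lymphoblastoid cells, 2500/well, complete medium; 5 h 37 C settle; compound 24 h 37 C; CellTiter-Glo, 30 min RT; luminescence. Decrease in ATP = cytotoxicity; AC50 via Hill equation.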

[14] = Cell Viability - LYMP2-006 (AID 978); details: LYMP2-006 lymphoblastoid cell viability, qHTS; series mostly up to 92.2 µM; note: % is set by controls: 0 for no effect and ±100 for the full control effect; nearly all actives have a fitted effect of over 60% in size
How it was run: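 Potency values are Hill-fit AC50s for decreases in intracellular ATP (CellTiter-Glo luminescence). LYMP2-006 lymphoblastoid cells, 2500 per well, were exposed to compound in complete culture medium for 24 hr at 37 C.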

[15] = Cell Viability - LYMP2-022 (AID 987); details: LYMP2-022 lymphoblastoid cell viability; series mostly up to 92.2 µM
How it was run: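 In this qHTS cytotoxicity screen, compound titrations were incubated 24 hr at 37 C with human lymphoblastoid cells in complete medium. Luciferase-based ATP luminescence provided the viability signal.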

[16] = Cell Viability - LYMP2-024 (AID 988); details: LYMP2-024 lymphoblastoid cell viability; series mostly up to 92.2 µM;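 note: plate controls were DMSO only for no effect and 92 µM tetraoctylammonium bromide for full effect; nearly all actives have a fitted effect of over 60% in size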
How it was run: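 Cells at 2500 per well received compound for 24 hr after a 5 hr settling period. Viability was scored by CellTiter-Glo luminescence, with AC50 from Hill fits.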

[17] = molecular target: Retinoic acid receptor RXR-alpha (Homo sapiens) (UniProt P19793); assay: qHTS assay for small molecule antagonists of retinoid X receptor alpha signaling (AID 588546; active = well fitted inhibition curve with a large enough effect in the signal ratio, with a control signal flat, not every such curve was filed as active; the % refers to the signal ratio;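 note: cells stimulated with 9-cis-retinoic acid as agonist; % is set by controls: 0 for no effect and ±100 for the full control effect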); details: HEK293T RXRa-UAS-bla, beta-lactamase ratio, antagonist mode
Sequence of Retinoic acid receptor RXR-alpha (Homo sapiens) (P19793 whole entry, looked up): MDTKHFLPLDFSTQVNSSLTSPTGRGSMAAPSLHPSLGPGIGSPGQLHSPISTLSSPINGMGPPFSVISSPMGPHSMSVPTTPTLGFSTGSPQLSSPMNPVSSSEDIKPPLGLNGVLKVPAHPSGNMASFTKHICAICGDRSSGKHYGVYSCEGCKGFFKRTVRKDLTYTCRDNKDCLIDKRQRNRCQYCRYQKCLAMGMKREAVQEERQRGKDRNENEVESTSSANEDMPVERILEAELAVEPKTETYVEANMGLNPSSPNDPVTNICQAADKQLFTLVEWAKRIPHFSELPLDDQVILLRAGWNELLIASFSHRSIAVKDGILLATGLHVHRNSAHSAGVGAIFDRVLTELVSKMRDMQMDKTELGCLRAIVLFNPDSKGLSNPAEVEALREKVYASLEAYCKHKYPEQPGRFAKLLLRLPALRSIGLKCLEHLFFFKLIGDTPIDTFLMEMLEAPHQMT
How it was run: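 Beta-lactamase reporter inhibition, read as CCF4 fluorescence ratio (ex 405, em 460/530 nm) after 2 h at RT. HEK293T UAS-bla cells, 2500/well, were stimulated with 9-cis-RA at 500 or 100 nM final alongside test compound for 18 h at 37 C.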

[18] = qHTS assay for small molecule agonists of the antioxidant response element (ARE) signaling pathway measured by Nrf2-dependant transcriptional activity (AID 720636; active = well fitted curve in the direction sought with a large enough effect in the repeat runs; an effect the other way counts as inactive or inconclusive;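 note: HepG2 cells with an ARE-driven luciferase reporter; % of control where 0% means no effect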); details: ARE-luc HepG2, Nrf2 luciferase reporter, 16 h; series mostly up to 92.4 µM
How it was run: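 ONE-Glo luminescence, read 30 min after reagent addition at room temperature, reflected ARE reporter activity in HepG2 cells that had been incubated with compound for 16 hr at 37 C in 1% dialyzed FBS.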

[19] = qHTS assay for cell viability of the p53RE-bla HCT-116 cell line (AID 743292); details: p53RE-bla HCT-116 viability, ATP luminescence, 16 h; series mostly up to 95 µM
How it was run: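 After plating at 4,000 cells per well and a 5 h rest at 37 C, HCT-116 cells carrying p53RE-bla received test chemicals in DMSO. Sixteen hours later at 37 C, CellTiter-Glo was added and luminescence recorded following 30 min at room temperature.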

[20] = Cellular Toxicity (caspase-3) Renal Proximal Tubule (AID 667); details: renal proximal tubule cells; series mostly up to 91.7 µM;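 note: cells exposed to compound for 16 hours at 37 °C before detection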
How it was run: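 Caspase 3/7 activation measured by luminescent aminoluciferin release in primary rat proximal tubule cells after 16 hr compound exposure at 37 °C. AC50 from Hill-fitted concentration-response, scaled between DMSO and 10 uM staurosporine.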

CC(C)OC(=O)Cc1ccccc1
inactive: Potency [1] > 92 µM | Potency [2] | outcome [3] | Potency [4] | outcome [5] | Potency [6] | outcome [7] | Potency [8] | Potency [9] | Potency [10] | Potency [11] | Potency [12] | Potency [13] | Potency [14] | Potency [15] | Potency [16] | max response [17] 8.61% | Potency [18] | Potency [19]

OCCCCO
inactive: Potency [1] > 92 µM | Potency [2] | outcome [3] | outcome [5] | Potency [6] | outcome [7] | Potency [9] | Potency [10] | Potency [13] | Potency [14] | Potency [15] | Potency [16] | max response [17] -1.35% | Potency [19]

Clc1ccc(Cl)c(Cl)c1
inactive: Potency [1] > 92 µM | Potency [2] | Potency [4] | outcome [5] | Potency [6] | outcome [20] | outcome [7] | Potency [8] | Potency [10] | Potency [11] | Potency [13] | Potency [14] | Potency [15] | max response [17] 7.63% and -21.3% | Potency [18]

CC(C)CON=O
inactive: Potency [1] > 92 µM | Potency [2] | outcome [3] | Potency [4] | outcome [5] | Potency [6] | outcome [20] | outcome [7] | Potency [8] | Potency [10] | Potency [11] | Potency [12] | Potency [13] | Potency [14] | Potency [15] | Potency [16] | max response [17] 8.37% | Potency [18] | Potency [19]

CN=C=O
inactive: Potency [1] > 92 µM | Potency [2] | outcome [3] | Potency [4] | outcome [5] | Potency [6] | outcome [20] | outcome [7] | Potency [8] | Potency [9] | Potency [10] | Potency [11] | Potency [12] | Potency [13] | Potency [14] | Potency [15] | Potency [16] | max response [17] 0.777% | Potency [18] | Potency [19]

C=CCCl
inactive: Potency [1] > 92 µM | Potency [2] | outcome [3] | Potency [4] | outcome [20] | outcome [7] | Potency [9] | Potency [10] | Potency [11] | Potency [12] | Potency [13] | Potency [14] | Potency [15] | Potency [16] | Potency [18] | Potency [19]

c1ccoc1
inactive: Potency [1] > 92 µM | Potency [2] | outcome [3] | Potency [4] | outcome [5] | Potency [6] | outcome [20] | Potency [8] | Potency [9] | Potency [10] | Potency [11] | Potency [12] | Potency [13] | Potency [15] | Potency [16] | max response [17] -5.23% | Potency [18] | Potency [19]

CCC(Cl)[N+](=O)[O-] (stereo unspecified)
inactive: Potency [1] > 92 µM | Potency [2] | outcome [3] | outcome [5] | Potency [6] | Potency [8] | Potency [9] | Potency [11] | Potency [12] | Potency [14] | Potency [15] | Potency [16] | max response [17] -10.3% | Potency [18] | Potency [19]

Clc1cccc2ccccc12
inactive: Potency [1] > 92 µM | Potency [2] | outcome [3] | outcome [5] | Potency [6] | Potency [8] | Potency [11] | Potency [12] | Potency [13] | Potency [14] | Potency [15] | Potency [16] | max response [17] -3.67% | Potency [18] | Potency [19]

CC(C)Br
inactive: Potency [1] > 92 µM | Potency [2] | outcome [3] | outcome [5] | outcome [20] | outcome [7] | Potency [9] | Potency [10] | Potency [11] | Potency [12] | Potency [13] | Potency [14] | Potency [15] | Potency [16] | max response [17] -3.19% | Potency [18] | Potency [19]

NNC(N)=S
inactive: Potency [1] > 92 µM | Potency [2] | outcome [3] | Potency [4] | outcome [5] | Potency [6] | outcome [20] | outcome [7] | Potency [9] | Potency [10] | Potency [11] | Potency [12] | Potency [13] | Potency [14] | Potency [15] | max response [17] 9.82% | Potency [18] | Potency [19]

C/C=C/CC#N
inactive: Potency [1] > 92 µM | Potency [2] | outcome [3] | Potency [4] | outcome [5] | Potency [6] | outcome [20] | outcome [7] | Potency [8] | Potency [9] | Potency [12] | Potency [14] | Potency [15] | Potency [16] | max response [17] 13.1%

c1ccc(NNc2ccccc2)cc1
inactive: Potency [1] > 92 µM | Potency [2] | outcome [3] | Potency [4] | outcome [5] | outcome [7] | Potency [8] | Potency [9] | Potency [10] | Potency [11] | Potency [13] | Potency [14] | Potency [15] | Potency [16] | Potency [18] | Potency [19]

Nc1cc(Cl)cc(Cl)c1
inactive: Potency [1] > 92 µM | Potency [2] | outcome [3] | Potency [4] | outcome [5] | outcome [20] | outcome [7] | Potency [8] | Potency [9] | Potency [10] | Potency [11] | Potency [12] | Potency [13] | Potency [14] | Potency [15] | Potency [16] | max response [17] 0.872% | Potency [18] | Potency [19]

C1CC2OC2CC1C1CO1 (stereo unspecified)
inactive: Potency [1] > 92 µM | Potency [2] | outcome [3] | Potency [4] | outcome [20] | outcome [7] | Potency [8] | Potency [9] | Potency [10] | Potency [11] | Potency [14] | Potency [16] | Potency [18]

O=[N+]([O-])c1ccccc1-c1ccccc1
inactive: Potency [1] > 92 µM | Potency [2] | outcome [3] | Potency [4] | outcome [5] | Potency [6] | outcome [7] | Potency [8] | Potency [9] | Potency [10] | Potency [12] | Potency [14] | Potency [15] | Potency [16] | max response [17] 0.902% | Potency [18] | Potency [19]
